From PubChem BioAssay
ELG1 genotoxic: induces genotoxicity in HEK293T cells with luciferase-tagged ELG1; HEK293T ELG1-luciferase reporter, luminescence, 16 h; Potency, µM (doses to about 46 µM), hits mostly activators; 1.3% of 330,000 active; AID 504466; note: nearly all actives have a fitted effect of over 60% in size
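HEK293T cells expressing luciferase-tagged ELG1 were exposed to compound or DMSO vehicle for 16 hr at 37 °C and 5% CO2. Luciferase activity was then measured with ONE-Glo after 30 min at room temperature.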
Rab9 promoter act: activators of Rab9 promoter; Huh7 Rab9 promoter-luciferase reporter, luminescence, 24 h; Potency, µM (doses to about 9.22 µM), most hits filed as activators; 2.8% of 320,000 active; AID 485297; note: nearly all actives have a fitted effect of over 60% in size
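Steps: seed 1500 Huh7 Rab9-luc cells per well, rest 2 h at 37 °C; add compound in DMSO; incubate 24 h; add luciferase reagent, 10 min ambient; read luminescence.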
FLuc counter: counter-screen for miR-21 project: firefly luciferase inhibitors or activators. purified FLuc, Km substrates, luminescence inhibition. P08659. 6.9% of 360,000 active. Potency, µM (series often up to 57.5 µM), hits mostly inhibitors; note: nearly all actives have a fitted effect of over 55% in size
Target sequence (P08659 whole entry, looked up): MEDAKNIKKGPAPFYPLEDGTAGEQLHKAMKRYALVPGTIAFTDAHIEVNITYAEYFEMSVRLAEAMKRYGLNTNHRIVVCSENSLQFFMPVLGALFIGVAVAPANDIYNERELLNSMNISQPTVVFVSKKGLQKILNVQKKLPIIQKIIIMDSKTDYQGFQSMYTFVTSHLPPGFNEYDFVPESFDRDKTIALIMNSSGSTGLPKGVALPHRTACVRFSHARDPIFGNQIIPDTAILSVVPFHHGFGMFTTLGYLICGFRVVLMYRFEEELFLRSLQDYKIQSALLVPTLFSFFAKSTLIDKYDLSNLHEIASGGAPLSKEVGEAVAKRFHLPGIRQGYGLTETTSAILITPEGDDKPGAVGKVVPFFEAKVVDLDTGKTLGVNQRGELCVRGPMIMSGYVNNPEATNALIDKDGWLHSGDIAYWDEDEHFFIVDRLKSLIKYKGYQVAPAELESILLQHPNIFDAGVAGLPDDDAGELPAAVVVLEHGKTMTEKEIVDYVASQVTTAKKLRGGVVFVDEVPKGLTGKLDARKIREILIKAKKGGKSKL
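Biochemical qHTS of compounds, final roughly 60 µM downward over six points, against 10 nM purified firefly luciferase using Km concentrations of substrates (10 uM D-luciferin, 10 uM ATP) in Tris acetate pH 7.5 buffer; luminescence output.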
SMN2 splice enh: SMN2 splice variant enhancement. HEK293 SMN2-luciferase splicing reporter, luminescence, 30-36 h. Potency, µM (top dose mostly 46.1 µM), most hits filed as activators. 2.8% of 210,000 active; note: nearly all actives have a fitted effect of over 55% in size
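HEK293 cells carry an SMN2 minigene-luciferase reporter in which exon 7 inclusion puts luciferase in frame. Cells were seeded at 2000 cells/well, attached for 10-12 hours, then exposed to compounds for 30-36 hours at 37C before ONE-Glo luminescence.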
NPC1 promoter act: activators of NPC1 promoter; Huh7 NPC1 promoter luciferase reporter, 24 h; AID 485313; 2.4% of 320,000 active; Potency, µM (highest dose often 9.22 µM), actives largely listed as activators; note: nearly all actives have a fitted effect of over 60% in size
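In 1536-well qHTS, Huh7 cells harboring an NPC1 promoter–luciferase construct received compound for 24 h; activation was quantified by luminescence following luciferase reagent addition.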
KinaseGlo FLuc: counter-screen: inhibitors of Kinase-Glo firefly luciferase; Kinase-Glo luciferase, ATP luminescence, 8 min; Q27757; AID 1379; Potency, µM (titrated, usually from 38.3 µM), most hits filed as inhibitors; 0.28% of 200,000 active; note: nearly all actives have a fitted effect of over 60% in size
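Compound is pinned into ATP-containing buffer (10 uM ATP, imidazole pH 7.2, 7 mM MgCl2). Kinase-Glo luciferase reagent is then added. Light output is recorded following an 8-min room-temperature incubation.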
Large screens that a line does not name were inactive. In the library only some 7.5% were active in any assay of this set; here they are far more common. Calls come from the whole dose curve; as a rule, active = well fitted curve in the direction sought with a large enough effect; inconclusive = small, poorly fitted or top-dose-only effect, or another doubt; inactive = no such curve, though single readings can be large; an effect the other way counts as inactive or inconclusive.

O=[N+]([O-])c1ccc(-c2cn3c(n2)CCC3)cc1	Rab9 promoter act inconclusive, FLuc counter 23.9µM, NPC1 promoter act inconclusive (no result: SMN2 splice enh, KinaseGlo FLuc)
CCc1ccc2nc(N(CCN(C)C)C(=O)c3ccc4ncsc4c3)sc2c1	ELG1 genotoxic 3.7µM, Rab9 promoter act 1.8µM, FLuc counter 13µM, NPC1 promoter act 2.8µM (no result: SMN2 splice enh, KinaseGlo FLuc)
O=C(/C=C/c1ccccc1)NC(=S)NNC(=O)Cc1cccs1	SMN2 splice enh 12.6µM
CCNc1nc2ccccc2[nH]1	none
Cc1ccc(NC(=O)NCCc2c(C)nn(C)c2C)cc1Cl	none (no result: ELG1 genotoxic, Rab9 promoter act, SMN2 splice enh, NPC1 promoter act, KinaseGlo FLuc)
O=c1/c(=C/c2ccc(O)c([N+](=O)[O-])c2)sc2nc3ccccc3n12	FLuc counter 6.75µM
COc1c(C(=O)NNC(=O)c2ccccc2Cl)csc1Br	ELG1 genotoxic inconclusive, Rab9 promoter act inconclusive, FLuc counter 21µM, NPC1 promoter act 3.5µM (no result: SMN2 splice enh, KinaseGlo FLuc)
COc1cccc(CN2CCSCC2)c1	none
O=C(Nc1nc(-c2ccccn2)cs1)c1cccc(S(=O)(=O)N2CCOCC2)c1	none (no result: SMN2 splice enh, KinaseGlo FLuc)
CN1\C(=C/C=C/C=C/C=[N+](C)C)C(C)(C)c2ccccc21	FLuc counter 8.5µM, KinaseGlo FLuc 11µM
Clc1ccc(CN=C2Nc3ccccc3CS2)cc1	ELG1 genotoxic inconclusive, Rab9 promoter act 2.24µM, FLuc counter 6.01µM, SMN2 splice enh 12.6µM, NPC1 promoter act 3.16µM
CC(C)(C)c1ccc(C(=O)NCCCNC(=O)c2ccco2)cc1	FLuc counter 15µM (no result: SMN2 splice enh, KinaseGlo FLuc)
C=CCn1c(-c2ccc(OC)cc2)nc2nc3ccccc3nc21	FLuc counter inconclusive, SMN2 splice enh 10µM
COc1ccc(OCCOCCOc2ccc(C)cc2[N+](=O)[O-])cc1	FLuc counter inconclusive
Cc1ccc(NC(=O)C2CCCN(C(=O)Nc3ccc(F)cc3)C2)cc1 (centres undefined)	Rab9 promoter act inconclusive (no result: SMN2 splice enh, KinaseGlo FLuc)
COc1ccc(-n2ccnc2SCC(=O)NC2CCCC2)cc1	none (no result: SMN2 splice enh, KinaseGlo FLuc)
COc1ccc(-c2nnc(-c3cc4c(ccc5ccccc54)oc3=O)o2)cc1	none
Cc1ccc(S(=O)(=O)Nc2cccc(-c3cn4cccc(C)c4n3)c2)c(C)c1	FLuc counter inconclusive (no result: ELG1 genotoxic, Rab9 promoter act, NPC1 promoter act, KinaseGlo FLuc)
CC1(C)CNC(=O)c2sc(N3CCCCC3)nc2C1	ELG1 genotoxic inconclusive, FLuc counter 15.1µM
N#Cc1ccc(-c2csc(NC3=NCCCCC3)n2)cc1	FLuc counter inconclusive, SMN2 splice enh inconclusive
Clc1ccc(/C=N/Nc2ncnc3ccccc23)cc1Cl	ELG1 genotoxic inconclusive, Rab9 promoter act 4µM, FLuc counter 8.5µM, SMN2 splice enh inconclusive, NPC1 promoter act inconclusive
O=C(CSc1nc(=O)n(Cc2ccccn2)c2c1CCC2)Nc1ccccc1	none (no result: ELG1 genotoxic, Rab9 promoter act, SMN2 splice enh, NPC1 promoter act, KinaseGlo FLuc)
CCOc1ccc2nc(SCC(=O)NC3CC3)sc2c1	Rab9 promoter act inconclusive, NPC1 promoter act inconclusive (no result: SMN2 splice enh, KinaseGlo FLuc)
CC(C)(C)c1ccc(C(=O)NCc2ccccc2)cc1	Rab9 promoter act 6.3µM, FLuc counter 11µM (no result: SMN2 splice enh)
CCn1c(=N)c(C(=O)NC2CCCCC2)cc2c(=O)n3cc(C)ccc3nc21	none (no result: ELG1 genotoxic, Rab9 promoter act, NPC1 promoter act, KinaseGlo FLuc)
CCOC(=O)Cn1cnc(-c2ccc([N+](=O)[O-])cc2)c1	ELG1 genotoxic inconclusive, Rab9 promoter act inconclusive, FLuc counter 12µM, SMN2 splice enh inconclusive
c1cnc2c(OCc3cn4cccnc4n3)cccc2c1	ELG1 genotoxic inconclusive, FLuc counter inconclusive
CC1=C(c2ccc(F)cc2)[N+](=O)C(C)(C)N1[O-]	FLuc counter 26.9µM (no result: SMN2 splice enh)
Clc1cccc(-c2nnc(-c3ccccc3)o2)c1	ELG1 genotoxic 1.16µM, Rab9 promoter act 0.891µM, FLuc counter 1.51µM, SMN2 splice enh 12.6µM, NPC1 promoter act 1.41µM
O=C(Oc1cccc(/C=N/Nc2nc(Nc3ccccc3)nc(N3CCOCC3)n2)c1)c1ccco1	FLuc counter 7.6µM
Cc1ccc(C)c(NC(c2ccccc2)c2nnc(-c3ccccc3F)o2)c1 (centres undefined)	FLuc counter 15µM (no result: ELG1 genotoxic, Rab9 promoter act, NPC1 promoter act, KinaseGlo FLuc)
Cc1ccc(-n2nc3ccc(N)cc3n2)cc1Cl	ELG1 genotoxic inconclusive, Rab9 promoter act inconclusive, FLuc counter 0.67µM, NPC1 promoter act inconclusive (no result: SMN2 splice enh, KinaseGlo FLuc)
Cc1cc(N(C)C)ccc1N=Nc1ccc2ncccc2c1	ELG1 genotoxic 4.6µM, Rab9 promoter act 0.89µM, FLuc counter 0.43µM, NPC1 promoter act 3.2µM (no result: SMN2 splice enh, KinaseGlo FLuc)
CC1CCCCC12NC(=O)N(CC(=O)NCCc1ccccc1)C2=O (centres undefined)	none (no result: Rab9 promoter act, FLuc counter, SMN2 splice enh, NPC1 promoter act, KinaseGlo FLuc)
COc1ccccc1Nc1ncc2c(n1)CCN(Cc1cc(F)cc(F)c1)C2	none (no result: ELG1 genotoxic, Rab9 promoter act, SMN2 splice enh, NPC1 promoter act, KinaseGlo FLuc)
CCN(c1ccccc1)S(=O)(=O)c1ccc(OC)c(NC(=O)c2cc(F)c(F)c(F)c2F)c1	none (no result: Rab9 promoter act, FLuc counter, SMN2 splice enh, NPC1 promoter act, KinaseGlo FLuc)
N/C(=N\C(=S)Nc1ccccc1)c1ccccc1	ELG1 genotoxic inconclusive, Rab9 promoter act 0.71µM, FLuc counter 11µM, NPC1 promoter act 0.5µM (no result: SMN2 splice enh, KinaseGlo FLuc)
CCN1CCc2c(sc(NC(=O)c3cc4ccccc4cc3OC)c2C(N)=O)C1	FLuc counter 9.5µM (no result: SMN2 splice enh, KinaseGlo FLuc)
O=C(NCc1ccco1)c1cccc(F)c1	none (no result: ELG1 genotoxic, Rab9 promoter act, NPC1 promoter act)
